Compound activity (PubChem)
sEH activator: activators of human soluble epoxide hydrolase; AID 717; purified human sEH enzymatic activity, activator screen; P34913; actives 0.04% (n = 91,000); activation, % at 2 µM; in the data active = activation above about 37%
Target sequence (P34913 whole entry, looked up): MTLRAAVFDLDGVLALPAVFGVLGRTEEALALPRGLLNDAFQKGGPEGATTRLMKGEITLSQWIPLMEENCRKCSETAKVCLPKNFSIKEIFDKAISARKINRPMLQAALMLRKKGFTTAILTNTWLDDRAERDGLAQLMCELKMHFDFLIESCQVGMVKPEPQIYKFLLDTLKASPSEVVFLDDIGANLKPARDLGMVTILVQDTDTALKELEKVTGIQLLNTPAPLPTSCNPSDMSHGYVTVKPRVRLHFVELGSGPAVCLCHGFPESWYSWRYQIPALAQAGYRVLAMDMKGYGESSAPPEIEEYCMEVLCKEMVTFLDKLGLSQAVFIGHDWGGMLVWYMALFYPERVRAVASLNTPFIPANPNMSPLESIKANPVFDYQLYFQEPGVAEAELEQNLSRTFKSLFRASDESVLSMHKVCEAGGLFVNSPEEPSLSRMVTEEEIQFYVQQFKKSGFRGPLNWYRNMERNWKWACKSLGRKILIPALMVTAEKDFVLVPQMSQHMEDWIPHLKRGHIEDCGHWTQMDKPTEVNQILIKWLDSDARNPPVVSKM
CYP2C9 act: activators of human CYP2C9. P11712. recombinant CYP2C9, luciferin-H conversion, luminescence; stronger effect = higher value; factor 1 = untreated enzyme, 0 = blocked. activation factor at 5 µM. actives 1.4% (n = 96,000);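 active = activation factor of 2 or more for CYP2C9 at a 5 µM dose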;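 also: 0 = sulfaphenazole-blocked wells and 1 = vehicle-only wells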
sEH inh: inhibitors of human soluble epoxide hydrolase. recombinant human sEH enzymatic activity assay. actives 0.34% (n = 91,000). inhibition, % at 2 µM. P34913; in the data active = inhibition above about 80%
CYP2C9 inhib: inhibitors of human CYP2C9; P11712; CYP2C9 Supersomes, luciferin-H conversion, luminescence; inhibition, % at 5 µM; actives 20% (n = 96,000); AID 777;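 active = blocking of liver enzyme CYP2C9 beyond about 50% at 5 µM, limit read from the data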
CYP2C19 inhib: human CYP2C19 inhibition; P33261; inhibition, % at 5 µM; AID 778; CYP2C19 Supersomes, luciferin-H EGE luminescence, 30 min; actives 21% (n = 96,000);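 active = CYP2C19 inhibition above a set limit at 5 µM in the primary screen, cut at about 50% in these data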;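 also: plate controls were negative control wells for no effect and 2.5 mM tranylcypromine positive control for full effect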
CYP2C19 act: increases human CYP2C19 enzyme activity; P33261; recombinant CYP2C19, luciferin-H EGE luminescence; stronger effect = higher value; 0 = fully inhibited enzyme, 1 = untreated enzyme; activation factor at 5 µM; 96,000 tested, under 10 active; AID 1025;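 active = activation factor of at least 2 at 5 µM in the primary screen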;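 also: 0 = wells with 2.5 mM tranylcypromine and 1 = vehicle-only wells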
Starred values were filed as active, the others as inactive; . = no result shown. Hits are enriched below; roughly 27% of the tested compounds scored in any of these assays.

SMILES	sEH activator	CYP2C9 act	sEH inh	CYP2C9 inhib	CYP2C19 inhib	CYP2C19 act
Cc1cccc(Oc2ccc(N)cc2)c1	2	0.7	-3	29	84*	0.2
Cc1ccc(C(=O)N2CCN(c3ccccc3)CC2)cc1S(=O)(=O)N1CCCC1	.	0.2	.	84*	78*	0.2
O=C(Oc1ccc(N(Cc2cccs2)C2=NS(=O)(=O)c3ccccc32)cc1)c1ccccc1F	5	0	-7	97*	69*	0.3
O=C(O)c1ccc(S(=O)(=O)NC2CCCCC2)cc1	-2	1.2	1	-15	-11	1.1
Cc1ccc(NCN2C(=O)C3CC=CCC3C2=O)cc1 (stereo not given)	-11	.	13	.	.	.
CCOc1ccc(C(=O)NCC(C)C)cc1	-10	1.2	8	-20	-13	1.1
C=CCOn1c(C)c(C(C)=O)c2c3nonc3ccc21	-5	.	8	.	.	.
CCn1c(C)nc2cc(C(=O)NNS(=O)(=O)c3c(C)c(C)cc(C)c3C)ccc21	4	1	-4	-2	55*	0.5
Cc1nnsc1NC(=O)OCc1ccc(C(C)(C)C)cc1	6	0.9	-3	12	32	0.7
O=C(Nc1ccc(F)cc1F)c1noc2c1CCC2	.	1.1	.	-15	-9	1.1
Cc1cc(C)c2c(=O)[nH]c(=O)n(Cc3ccccc3)c2n1	6	0.9	-2	5	-4	1
CCOC(=O)c1ccc(CNC(=O)Cn2nnc(-c3ccc(C)cc3)n2)o1	-7	0.4	6	60*	18	0.8
O=C(Cc1ccccc1)Nc1ccc(N2CCN(Cc3ccccc3F)CC2)cc1	-36	0.7	36	26	22	0.8
O=C(CCCC(=O)OCC(F)(F)C(F)F)Nc1nccs1	.	0.4	.	60*	51*	0.5
Nn1c(SCc2nc3ccccc3[nH]2)nnc1-c1cccnc1	.	0.9	.	13	30	0.7
CCOC(=O)c1[nH]c2ccc(OC)cc2c1NC(=O)CN1CCC2(CC1)OCCO2	0	0.9	0	12	35	0.6
CC1=C(C(=O)Nc2ccc(Br)cc2)C(c2ccco2)NC(=O)N1 (stereo not given)	-9	1	6	2	9	0.9
O=C1CCCC(O)=C1C1C2=C(CCCC2=O)Oc2ccccc21 (stereo not given)	-2	0.8	6	20	9	0.9
CCC(C)(C)NC(=O)C(c1ccc(OC)cc1)N(Cc1ccco1)C(=O)CCC(=O)Nc1cc(C)on1 (stereo not given)	-8	.	8	.	.	.
Cc1ccc(C)c(OCC(=O)NCCN(C)C)c1	-9	1.1	4	-5	-2	1
CCOC(=O)CCNC(=O)Nc1ccc2nc(C)n(Cc3ccc(Cl)cc3)c(=O)c2c1	-11	0.3	11	71*	48	0.5
COc1ccc(Br)cc1C(=O)NCc1cccnc1	0	1.5	0	-54	56*	0.4
CCCc1cc(C(=O)NCc2ccccc2)no1	.	0.9	.	12	58*	0.4
O=C(OCC(=O)N(C1CCCCC1)C1CCCCC1)c1ccncc1	.	0.3	.	65*	99*	0
COc1cccc(C2(O)CCN(C(=O)Cc3cccnc3)CC2)c1	-15	1	16	-4	73*	0.3
SMILES	sEH activator	CYP2C9 act	sEH inh	CYP2C9 inhib	CYP2C19 inhib	CYP2C19 act
CC(C)(C)n1nnnc1CN1CCN(C2CCCC2)CC1	7	1.2	-5	-16	1	1
O=S1(=O)c2ccccc2N=NN1Cc1cc(Cl)cc(Cl)c1	-15	0.5	17	54*	33	0.7
CC(=O)Nc1nnc(SCc2ccc(F)cc2)s1	4	0.8	-5	18	47	0.5
CNc1c([N+](=O)[O-])cnn1-c1ccc(Cl)cc1Cl	16	0.7	-13	34	53*	0.5
COc1cccc(NS(=O)(=O)c2ccc3[nH]cc(C(=O)NCCN4CCOCC4)c(=O)c3c2)c1	-3	0.5	0	46	7	0.9
CCN(CCCNC(=O)c1c(C)cc(=O)oc1C)c1ccccc1	-11	0.2	13	83*	98*	0
O=C(C1CCN(S(=O)(=O)c2cccnc2)CC1)N1CCN(c2cccc(Cl)c2)CC1	2	1.1	-3	-13	42	0.6
O=C(O)c1nn(-c2ccc(Cl)cc2)ccc1=O	22	1.1	-23	-9	-7	1.1
